Data from PubChem BioAssay AID1159580 (chemical genetic matrix, 2015).
Among all 5,500 compounds or so, about 2,000 (36%) were called active. Inconclusive results (about 18%) are left out. Rule as the data show it: active = normalized growth mostly below about 0.91 (no sharp cut-off); inconclusive = no clear call, values can overlap the other calls; inactive = mostly above about 0.92. The list shows a part of the results.

Test: chemical genetic growth profiling, strain panel (AID 1159580);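 also: tested at 20 µM; growth read once vehicle control cultures reached saturation at 30 °C; 1 = growth at the plate median or of vehicle wells; lower values mean less growth of the strain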
Conditions: growth OD

Measured: normalized growth

COc1cc(OC)c2c(c1)O[C@H](c1cc(OC)c(OC)c(OC)c1)[C@H](OC(=O)c1cc(OC)c(OC)c(OC)c1)C2
inactive: S. cerevisiae deletion strains, locus YAL013W, strain DEP1, stronger effect = lower value 1.01 | S. cerevisiae deletion strains, locus YBR021W, strain FUR4, stronger effect = lower value 0.998 | S. cerevisiae deletion strains, locus YBR229C, strain ROT2, stronger effect = lower value 1.02 | S. cerevisiae deletion strains, locus YCL029C, strain bik1, stronger effect = lower value 1.01 | S. cerevisiae deletion strains, locus YDL035C, strain GPR1, stronger effect = lower value 0.994 | S. cerevisiae deletion strains, locus YDL074C, strain BRE1, stronger effect = lower value 0.996 | S. cerevisiae deletion strains, locus YDL101C, strain DUN1, stronger effect = lower value 1 | S. cerevisiae deletion strains, locus YDL134C, strain PPH21, stronger effect = lower value 1 | S. cerevisiae deletion strains, locus YDL185W, strain tfp1, stronger effect = lower value 1.01 | S. cerevisiae deletion strains, locus YDL192W, strain arf1, stronger effect = lower value 1 | S. cerevisiae deletion strains, locus YDR101C, strain arx1, stronger effect = lower value 0.999 | S. cerevisiae deletion strains, locus YDR150W, strain NUM1, stronger effect = lower value 1.01 | S. cerevisiae deletion strains, locus YDR162C, strain NBP2, stronger effect = lower value 1 | S. cerevisiae deletion strains, locus YDR318W, strain mcm21, stronger effect = lower value 0.997 | S. cerevisiae deletion strains, locus YDR388W, stronger effect = lower value 1 | S. cerevisiae deletion strains, locus YDR502C, strain sam2, stronger effect = lower value 0.991 | S. cerevisiae deletion strains, locus YEL061C, strain CIN8, stronger effect = lower value 1.01 | S. cerevisiae deletion strains, locus YER110C, stronger effect = lower value 1 | S. cerevisiae deletion strains, locus YER155C, strain BEM2, stronger effect = lower value 1 | S. cerevisiae deletion strains, locus YER167W, strain BCK2, stronger effect = lower value 1.02 | S. cerevisiae deletion strains, locus YGL078C, strain dbp3, stronger effect = lower value 1 | S. cerevisiae deletion strains, locus YGL086W, strain mad1, stronger effect = lower value 0.991 | S. cerevisiae deletion strains, locus YGL248W, strain PDE1, stronger effect = lower value 1.01 | S. cerevisiae deletion strains, locus YGR078C, strain PAC10, stronger effect = lower value 1.02 | S. cerevisiae deletion strains, locus YGR135W, strain pre9, stronger effect = lower value 0.994 | S. cerevisiae deletion strains, locus YGR229C, strain SMI1, stronger effect = lower value 0.993 | S. cerevisiae deletion strains, locus YGR252W, strain gcn5, stronger effect = lower value 0.933 | S. cerevisiae deletion strains, locus YHR030C, strain SLT2, stronger effect = lower value 1.01 | S. cerevisiae deletion strains, locus YHR079C, strain IRE1 (second series), stronger effect = lower value 1 | S. cerevisiae deletion strains, locus YHR094C, strain hxt1, stronger effect = lower value 0.996 | S. cerevisiae deletion strains, locus YHR129C, strain ARP1, stronger effect = lower value 1.01 | S. cerevisiae deletion strains, locus YHR200W, strain rpn10, stronger effect = lower value 0.999 | S. cerevisiae deletion strains, locus YIL066C, strain RNR3, stronger effect = lower value 0.997 | S. cerevisiae deletion strains, locus YIL073C, strain SPO22, stronger effect = lower value 0.995 | S. cerevisiae deletion strains, locus YIL125W, strain kgd1, stronger effect = lower value 1 | S. cerevisiae deletion strains, locus YIR030C, strain dcg1, stronger effect = lower value 1.01 | S. cerevisiae deletion strains, locus YJL095W, strain BCK1, stronger effect = lower value 1.01 | S. cerevisiae deletion strains, locus YJL134W, strain LCB3, stronger effect = lower value 1.01 | S. cerevisiae deletion strains, locus YJL168C, strain set2, stronger effect = lower value 1 | S. cerevisiae deletion strains, locus YJL187C, strain SWE1 (second series), stronger effect = lower value 1 | S. cerevisiae deletion strains, locus YJR043C, strain POL32, stronger effect = lower value 0.992 | S. cerevisiae deletion strains, locus YJR075W, strain HOC1, stronger effect = lower value 1 | S. cerevisiae deletion strains, locus YKL009W, strain mrt4, stronger effect = lower value 0.983 | S. cerevisiae deletion strains, locus YKL068W, stronger effect = lower value 1.01 | S. cerevisiae deletion strains, locus YKL085W, strain MDH1 (second series), stronger effect = lower value 0.993 | S. cerevisiae deletion strains, locus YKL085W, strain MDH1, stronger effect = lower value 0.993 | S. cerevisiae deletion strains, locus YKL190W, strain CNB1, stronger effect = lower value 0.998 | S. cerevisiae deletion strains, locus YKR001C, strain vps1, stronger effect = lower value 0.99 | S. cerevisiae deletion strains, locus YLR039C, strain RIC1, stronger effect = lower value 1.01 | S. cerevisiae deletion strains, locus YLR058C, strain SHM2, stronger effect = lower value 1.01 | S. cerevisiae deletion strains, locus YLR102C, strain apc9, stronger effect = lower value 1 | S. cerevisiae deletion strains, locus YLR262C, strain YPT6, stronger effect = lower value 1.02 | S. cerevisiae deletion strains, locus YLR268W, strain sec22, stronger effect = lower value 1.01 | S. cerevisiae deletion strains, locus YLR330W, strain CHS5, stronger effect = lower value 1.01 | S. cerevisiae deletion strains, locus YLR342W, strain FKS1 (second series), stronger effect = lower value 1 | S. cerevisiae deletion strains, locus YLR371W, strain rom2, stronger effect = lower value 1.01 | S. cerevisiae deletion strains, locus YLR418C, strain cdc73, stronger effect = lower value 0.973 | S. cerevisiae deletion strains, locus YML016C, strain PPZ1, stronger effect = lower value 1 | S. cerevisiae deletion strains, locus YML032C, strain rad52, stronger effect = lower value 0.992 | S. cerevisiae deletion strains, locus YML124C, strain tub3, stronger effect = lower value 1 | S. cerevisiae deletion strains, locus YMR078C, strain ctf18, stronger effect = lower value 1 | S. cerevisiae deletion strains, locus YMR223W, strain ubp8, stronger effect = lower value 0.994 | S. cerevisiae deletion strains, locus YMR263W, strain SAP30, stronger effect = lower value 1 | S. cerevisiae deletion strains, locus YMR307W, strain GAS1, stronger effect = lower value 0.951 | S. cerevisiae deletion strains, locus YNL067W, strain RPL9B, stronger effect = lower value 1.01 | S. cerevisiae deletion strains, locus YNL128W, strain TEP1, stronger effect = lower value 1.02 | S. cerevisiae deletion strains, locus YNL153C, strain GIM3, stronger effect = lower value 1.01 | S. cerevisiae deletion strains, locus YNL233W, strain BNI4, stronger effect = lower value 1 | S. cerevisiae deletion strains, locus YNL250W, strain rad50, stronger effect = lower value 1 | S. cerevisiae deletion strains, locus YNL271C, strain bni1, stronger effect = lower value 1.01 | S. cerevisiae deletion strains, locus YNL298W, strain CLA4, stronger effect = lower value 1.01 | S. cerevisiae deletion strains, locus YNL307C, strain MCK1, stronger effect = lower value 1 | S. cerevisiae deletion strains, locus YNL322C, strain KRE1, stronger effect = lower value 1 | S. cerevisiae deletion strains, locus YNR052C, strain pop2, stronger effect = lower value 1.01 | S. cerevisiae deletion strains, locus YOL006C, strain TOP1, stronger effect = lower value 0.983 | S. cerevisiae deletion strains, locus YOL012C, strain htz1 0.884 | S. cerevisiae deletion strains, locus YOL147C, strain pex11, stronger effect = lower value 0.996 | S. cerevisiae deletion strains, locus YOR061W, strain CKA2, stronger effect = lower value 1 | S. cerevisiae deletion strains, locus YOR069W, strain VPS5, stronger effect = lower value 0.999 | S. cerevisiae deletion strains, locus YOR136W, strain idh2, stronger effect = lower value 0.997 | S. cerevisiae deletion strains, locus YOR144C, strain elg1, stronger effect = lower value 1 | S. cerevisiae deletion strains, locus YOR184W, strain ser1, stronger effect = lower value 0.987 | S. cerevisiae deletion strains, locus YOR316C, strain cot1, stronger effect = lower value 1 | S. cerevisiae deletion strains, locus YPL055C, strain LGE1, stronger effect = lower value 0.989 | S. cerevisiae deletion strains, locus YPL241C, strain CIN2, stronger effect = lower value 0.986 | S. cerevisiae deletion strains, locus YPR119W, strain clb2, stronger effect = lower value 0.995 | S. cerevisiae deletion strains, locus YPR141C, strain kar3, stronger effect = lower value 1 | S. cerevisiae deletion strains, locus YPR163C, strain tif3, stronger effect = lower value 0.997 | S. cerevisiae deletion strains, locus YPR167C, strain met16, stronger effect = lower value 1.01 | S. cerevisiae deletion strains, strain wtn01, stronger effect = lower value 0.992 | S. cerevisiae strains, strain wild type, stronger effect = lower value 1.01
